# Laboratory results published in PubChem BioAssay (NCATS).
# Results filed as inconclusive are left out. Entries that show only a call come without a potency. Unmarked numbers belong to inactive results. Activity calls are given as the source filed them. Calls come from the whole dose curve; as a rule, active = well fitted cell-killing curve with a large enough effect; inconclusive = small, poorly fitted or top-dose-only effect, or effect the other way; inactive = flat fitted curve, though single readings scatter.
# Legend:
# Tov-21-G = test: Primary qHTS to identify gynecologic anti-cancer compounds using libraries of approved drugs and bioactive compounds (AID 1345084); details: Gynecologic cancer cell panel viability, ATPlite luminescence, 48 h; series mostly up to 57.5 µM; note: nearly all actives have a fitted effect of over 55% in size
# In short: (§1)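 Five-concentration response, 48 h; readout is ATP-driven luciferase luminescence.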
# Tov112D = test: as above; details: Gynecologic cancer cell panel viability, ATPlite luminescence, 48 h; series mostly up to 57.5 µM
# In short: as §1
Structure (SMILES),Potency (Tov-21-G),Potency (Tov112D),"activity change, negative = cytotoxicity (Tov-21-G)","activity change, negative = cytotoxicity (Tov112D)"
C=C(C)C1CC2(CO)C(=CC1=O)CCC(O)C2C (stereo not given),inactive,inactive,–,–
O=S(=O)(NC1CCNCC1)c1cc(S(=O)(=O)c2ccccc2)ccc1C(F)(F)F,inactive,inactive,–,–
CC(=O)O[C@@H]1[C@H](O[C@@H]2OC[C@](O)(CO)[C@H]2O)[C@@H](O[C@@H]2O[C@@H](C)[C@H](O)[C@@H](O)[C@H]2O)[C@H](OC(=O)[C@]23CCC(C)(C)C[C@H]2C2=CCC4[C@@]5(C)C[C@H](O)[C@H](O[C@@H]6O[C@H](C(=O)O)[C@@H](O)[C@H](O)[C@H]6O)[C@@](C)(C(=O)O)C5CC[C@@]4(C)[C@]2(C)CC3)O[C@@H]1C (stereo not given in full),–,–,1.94% [at 11.6 µM],2.89% [at 11.6 µM]
C=C(C(=O)O)[C@@H]1CC=C2CCC[C@H](C)[C@@]2(C)C1,inactive,inactive,–,–
C[C@@H](Nc1cc(NS(=O)(=O)N2CCC2)nc(SCc2cccc(F)c2F)n1)[C@@H](O)CO,inactive,inactive,–,–
CC(=O)[C@@H]1CC[C@]2(C(=O)O)CC[C@]3(C)C(CCC4[C@@]5(C)CC[C@H](O)C(C)(C)C5CC[C@]43C)C12 (stereo not given in full),inactive,inactive,–,–
O=C(O)C[C@H]1CCC(=O)[C@@H]1C/C=C\CCOC1OC(CO)C(O)C(O)C1O (stereo not given in full),inactive,inactive,–,–
COc1cc(/C=C/C(=O)OC2CC(C)=C(C(=O)O)/C2=C/CO[C@@H]2O[C@H](CO)[C@@H](O)[C@H](O)[C@H]2O)ccc1O (stereo not given in full),inactive,inactive,–,–
O=C1[C@H](O[C@@H]2O[C@H](CO)[C@@H](O)[C@H](O)[C@H]2O)Oc2ccccc2N1O,inactive,inactive,–,–
COCC(=O)N1CCc2cc(-c3csc(NC(=O)c4cc(OC)cc(OC)c4)n3)ccc21,inactive,inactive,–,–
